Reference: the supplement of paper PMC7366291
Counter-ions that a name gives are not always drawn. ± gives the standard deviation of the averaged measurements.

These compounds were tested on Danio rerio Tg(wt1b:EGFP) embryo, pronephros (assay: glomerular width (mean of left and right), fold change vs DMSO control; higher = wider glomerulus). Conditions: 25 µM; exposure: 24-48 hpf.
Procedure, shortened: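 In HEPES-buffered E3 with 0.003% PTU and 0.5% DMSO, dechorionated Tg(wt1b:EGFP) zebrafish embryos were exposed to 25 μM compound from 24 to 48 hpf at 28.5°C. Pronephroi were then imaged dorsally at 470 nm in 10 z-slices, in 96-well plates filled with agarose. On maximum projections, a Fiji macro turned 16 manually placed reference points into distances and angles, and values more than 2 SD from the feature mean were excluded. Features are fold changes relative to the mean of DMSO-treated embryos from the same day.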

Row | Structure (SMILES) | glomerular width
1 | CC1(C)O[C@@H]2C[C@H]3[C@@H]4CCC5=CC(=O)C=C[C@]5(C)[C@H]4[C@@H](O)C[C@]3(C)[C@]2(C(=O)CO)O1 [Desonide] | 1.33 ± 0.024
2 | NNC(=O)c1ccncc1 [Isoniazid] | 1.09 ± 0.032
3 | O=c1[nH]c(=O)n(C2CCCO2)cc1F (stereo not given) [Tegafur] | 1.05 ± 0.057
4 | CN1CCOC(c2ccccc2)c2ccccc2C1 (stereo not given) [Nefopam hydrochloride] | 0.982 ± 0.05
5 | COc1ccc(/C=C/C(=O)Nc2ccccc2C(=O)O)cc1OC [Tranilast] | 1.08 ± 0.049
6 | NS(=O)(=O)c1cc(C(=O)O)c(NCc2ccco2)cc1Cl [Furosemide] | 0.959 ± 0.097
7 | C[N+](C)(C)CCCCCC[N+](C)(C)C [Hexamethonium dibromide dihydrate] | 1.09 ± 0.035
8 | CCn1cc(C(=O)O)c(=O)c2cnc(N3CCNCC3)nc21 [Pipemidic acid] | 1.05 ± 0.013
9 | c1ccc2c(CC3=NCCN3)cccc2c1 [Naphazoline hydrochloride] | 1 ± 0.0079
10 | CN(C)CCC(c1ccc(Cl)cc1)c1ccccn1 (stereo not given) [Chlorpheniramine maleate] | 1.04 ± 0.042
11 | COc1ccc(CN2CCN(C(c3ccc(F)cc3)c3ccc(F)cc3)CC2)c(OC)c1OC [Lomerizine hydrochloride] | 0.9746 ± 0.0083
12 | CN(C)CCC=C1c2ccccc2COc2ccccc21 [Doxepin hydrochloride] | 0.99 ± 0.035
13 | CCN(CC)CCNc1ccc(CO)c2sc3ccccc3c(=O)c12 [Hycanthone] | 0.968 ± 0.052
14 | Nc1ccccc1S(N)(=O)=O [2-Aminobenzenesulfonamide] | 1.02 ± 0.072
15 | C[C@@H](O)[C@H]1C(=O)N2C(C(=O)O)=C(SCCNC=N)C[C@H]12 [Imipenem] | 1.091 ± 0.01
16 | CCOc1ccccc1OC(c1ccccc1)C1CNCCO1 (stereo not given) [Reboxetine mesylate] | 1 ± 0.077
17 | CC(C)(O)c1ccccc1CC[C@@H](SCC1(CC(=O)O)CC1)c1cccc(/C=C/c2ccc3ccc(Cl)cc3n2)c1 [Montelukast] | 0.925 ± 0.047
18 | CN(C)C/C=C(/c1ccc(Br)cc1)c1cccnc1 [Zimelidine dihydrochloride monohydrate] | 0.9778 ± 0.0056

Row | Structure (SMILES) | glomerular width
19 | Cc1ccc(S(=O)(=O)NC(=O)NN2CC3CCCC3C2)cc1 (stereo not given) [Gliclazide] | 1.05 ± 0.021
20 | CN[C@H](CC(C)C)C(=O)N[C@H]1C(=O)N[C@@H](CC(N)=O)C(=O)N[C@H]2C(=O)N[C@H]3C(=O)N[C@H](C(=O)N[C@H](C(=O)O)c4cc(O)cc(O)c4-c4cc3ccc4O)[C@H](O)c3ccc(c(Cl)c3)Oc3cc2cc(c3O[C@@H]2O[C@H](CO)[C@@H](O)[C@H](O)[C@H]2O[C@H]2C[C@](C)(N)[C@H](O)[C@H](C)O2)Oc2ccc(cc2Cl)[C@H]1O [Vancomycin hydrochloride] | 0.978 ± 0.033
21 | CC(C)NCC(O)c1ccc2ccccc2c1 (stereo not given) [Pronethalol hydrochloride] | 0.96 ± 0.036
22 | CC1CS(=O)(=O)CCN1/N=C/c1ccc([N+](=O)[O-])o1 (stereo not given) [Nifurtimox] | 0.986 ± 0.038
23 | c1ccc(C2CN3CCSC3=N2)cc1 (stereo not given) [Tetramisole hydrochloride] | 1.05 ± 0.032
24 | COC1=CC(=O)C[C@@H](C)[C@]12Oc1c(Cl)c(OC)cc(OC)c1C2=O [Griseofulvin] | 1 ± 0.023
25 | Cc1ncc([N+](=O)[O-])n1CC(O)CCl (stereo not given) [Ornidazole] | 1.06 ± 0.028
26 | Cc1noc(NS(=O)(=O)c2ccc(N)cc2)c1C [Sulfisoxazole] | 1.04 ± 0.058
27 | C[C@@]1(O)CCOC(=O)C1 [Mevalonic-D, L acid lactone] | 1.09 ± 0.03
28 | Clc1cccc(Cl)c1NC1=NCCN1 [Clonidine hydrochloride] | 1.001 ± 0.0053
29 | CC(=O)N(O)CCCCCNC(=O)CCC(=O)N(O)CCCCCNC(=O)CCC(=O)N(O)CCCCCN [Deferoxamine mesylate] | 1.02 ± 0.042
30 | COC(=O)C1=C(C)NC(C)=C(C(=O)OC)C1c1ccccc1[N+](=O)[O-] [Nifedipine] | 1.05 ± 0.077
31 | COc1ccc(-c2ccc(=N)n(CCCC(=O)O)n2)cc1 [Gabazine bromide] | 0.983 ± 0.024
32 | CCN(CC)C(=O)Nc1ccc(OCC(O)CNC(C)(C)C)c(C(C)=O)c1 (stereo not given) [Celiprolol hydrochloride] | 1.03 ± 0.018
33 | CCN(CC)CCCC(C)Nc1ccnc2cc(Cl)ccc12 (stereo not given) [Chloroquine diphosphate] | 0.959 ± 0.049
34 | CN(C)CCCN1c2ccccc2CCc2ccccc21 [Imipramine hydrochloride] | 1.02 ± 0.14
35 | CNCCC(Oc1ccc(C(F)(F)F)cc1)c1ccccc1 (stereo not given) [Fluoxetine hydrochloride] | 0.903 ± 0.041
